Mtb betalactam = beta-lactam sensitization of Mtb H37Rv; actives 0.27% (n = 330,000); inhibition, % at 25 µM; M. tuberculosis H37Rv growth with meropenem, percent inhibition;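 further: growth measured after seven days incubation then overnight dye step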
Mtb hypoxia rep = reduces hypoxia-regulated biosensor signal in M. tuberculosis; M. tuberculosis hypoxia-regulated fluorescent reporter, fluorescence; fluorescence inhibition, % (concentration not given with the values); actives 0.1% (n = 300,000); in the data active means fluorescence inhibition mostly above about 23%, no sharp cut-off; inactive means mostly below about 17%
RecA splice inh = blocks M. tuberculosis RecA intein splicing; inhibition, % (no concentration beside the values); P9WHJ3; actives 0.75% (n = 290,000); cell-free RecA intein splicing, fluorescence; in the data active means inhibition above about 30%
Target sequence (P9WHJ3 whole entry, looked up, canonical isoform): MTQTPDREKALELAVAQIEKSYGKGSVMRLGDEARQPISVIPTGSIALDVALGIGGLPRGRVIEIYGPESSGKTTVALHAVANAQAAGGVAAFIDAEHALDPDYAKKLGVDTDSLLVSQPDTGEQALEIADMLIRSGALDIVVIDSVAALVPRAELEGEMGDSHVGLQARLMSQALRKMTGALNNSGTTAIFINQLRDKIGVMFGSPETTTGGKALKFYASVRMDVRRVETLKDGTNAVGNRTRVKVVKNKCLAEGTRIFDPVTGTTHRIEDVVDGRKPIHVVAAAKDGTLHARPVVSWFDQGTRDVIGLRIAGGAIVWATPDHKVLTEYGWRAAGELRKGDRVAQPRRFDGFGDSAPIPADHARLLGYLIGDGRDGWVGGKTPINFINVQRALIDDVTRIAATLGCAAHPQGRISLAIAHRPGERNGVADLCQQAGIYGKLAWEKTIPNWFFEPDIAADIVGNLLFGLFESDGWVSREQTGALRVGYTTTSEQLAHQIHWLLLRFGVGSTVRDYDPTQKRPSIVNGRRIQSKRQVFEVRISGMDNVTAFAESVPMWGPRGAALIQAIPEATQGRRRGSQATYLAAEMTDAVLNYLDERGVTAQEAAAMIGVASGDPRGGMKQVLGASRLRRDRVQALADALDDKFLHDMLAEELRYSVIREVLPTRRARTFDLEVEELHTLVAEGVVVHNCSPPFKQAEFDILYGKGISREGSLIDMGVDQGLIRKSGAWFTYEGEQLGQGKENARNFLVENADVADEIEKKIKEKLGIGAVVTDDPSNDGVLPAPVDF
PfHsp40 yeast = rescue of PfHsp40-mediated yeast toxicity. S. cerevisiae expressing PfHsp40, growth rescue, ATP luminescence. actives 0.68% (n = 340,000). growth rescue, % at 12.5 µM; in the data active means growth rescue above about 28%, passing the limit was not always enough;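 further: yeast W303a lacking pdr1 and pdr3 grown in galactose medium; growth measured after three days at 30 °C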
CCHFV vOTU inh = blocks the CCHF virus ovarian tumor domain protease | CCHFV vOTU protease, Pep-AMC fluorescence | inhibition, % at 11.5 µM | actives 0.55% (n = 370,000); in the data active means inhibition above about 30%
GFP chromo cs = counter-screen GFP chromophore formation inhibition. cell-free GFP chromophore formation, fluorescence. shares compounds with RecA splice inh. actives 83% (n = 2,100). EC50, µM
Numbers stand for hits; . = inactive; ? = inconclusive; / = no result shown. An excerpt weighted towards active compounds, which were near 1.7% of everything screened. Unless noted, how the calls were made is not given here.

SMILES	Mtb betalactam	Mtb hypoxia rep	RecA splice inh	PfHsp40 yeast	CCHFV vOTU inh	GFP chromo cs
COc1ccc(CNc2ncnc3sccc23)cc1OC	.	.	.	.	.	/
CC1CCc2c(c3ccccc3n2C(=O)CCl)C1 (stereo unspecified)	.	.	40.9	.	.	0.694
CCOc1cc(C(N)=O)cc(Br)c1OC	.	.	.	.	.	/
Nc1nonc1-n1nnc(C(=O)NN=Cc2cccs2)c1-c1ccc2c(c1)OCO2	/	.	/	/	/	/
Cc1nnc(NN=CC2CC=CCC2)[nH]c1=O (stereo unspecified)	/	.	/	/	/	/
Cc1cc(OC(=O)c2ccccc2)n(CCC#N)n1	.	/	84.8	.	.	10.9
O=C(C1=CC(C2CC2)CC(OCCCCO)O1)N1CCN(Cc2ccc3c(c2)OCO3)CC1 (stereo unspecified)	/	.	/	/	/	/
Fc1cccc(Cl)c1Cn1nnc(-c2ccc(N3CCOCC3)cc2)n1	.	.	.	.	.	/
O=C(NN=Cc1cc([N+](=O)[O-])ccc1O)c1cccc(N2CCCC2=O)c1	/	.	/	/	/	/
CC(=O)Oc1ccc(C(C)=NN2CCN(Cc3ccc(C)cc3)CC2)cc1	/	.	/	/	/	/
CC(=O)NC(=S)c1c(N)n(Cc2ccccc2)c(=O)n(C)c1=O	.	/	33	/	/	.
Cc1cccc(C=NNC(=O)C(C)Nc2cccc3ccccc23)n1 (stereo unspecified)	/	.	/	/	/	/
COc1ccccc1NC(=O)c1cnc(SCC(=O)NCC2CCCO2)n(C)c1=O (stereo unspecified)	.	.	45.1	.	.	.
CCCCNC(=O)OC1CC2CCN3C(=O)CCCC(C1CC)C23 (stereo unspecified)	/	.	/	/	/	/
N#CC1=C(N)Oc2nc(-c3ccccc3)[nH]c2C1c1cccnc1 (stereo unspecified)	.	.	77.5	.	.	22.7
Cc1ccc(NC(=O)CSc2ncnc3ccccc23)cc1S(=O)(=O)N1CCCCCC1	.	.	31.1	.	.	.
COc1ccccc1C=NNc1nccnc1Cl	/	.	/	/	/	/
CCCn1c(CC)nc([N+](=O)[O-])c1S(=O)(=O)c1ccccc1	.	.	46.2	.	.	.
CC1=NNC(=O)/C1=C\c1cn(-c2ccccc2)nc1-c1ccccc1	.	.	97	.	.	1.8
CCOc1cc(C2C(C#N)=C(N)Oc3n[nH]c(-c4ccccc4)c32)ccc1O (stereo unspecified)	.	.	82.9	.	.	6.4
COc1ccc2c(c1)OCC1C2N2C(=O)CN(Cc3ccc(Cl)cc3)C(=O)[C@@]2(C)C1c1ccccc1 (stereo partly specified)	/	.	/	/	/	/
O=C(CN1C(=O)/C(=C/c2ccccc2)SC1=S)NNC(=O)c1ccccc1O	.	.	.	.	.	/
CCCCCC(=O)N1C[C@@H](O)[C@H](n2cc(COC(=O)c3ccccc3)nn2)C[C@@H]1c1ccc(C)cc1	/	/	/	/	.	/
CCNC(=O)c1ccccc1-c1nc(-c2ccccc2)no1	.	.	30.1	.	.	.
COc1ccc2nc3cc(Cl)ccc3c(Nc3cc(C(C)C)c(O)cc3C)c2c1	.	.	73.5	.	.	0.754
SMILES	Mtb betalactam	Mtb hypoxia rep	RecA splice inh	PfHsp40 yeast	CCHFV vOTU inh	GFP chromo cs
Cc1ccc(-c2[nH]nc3c2C(c2cccnc2)C(C#N)=C(N)O3)cc1 (stereo unspecified)	.	.	69.1	.	.	13.5
CC1=NN(c2ccccc2)C(=O)C1=Cc1ccc(Oc2ccc([N+](=O)[O-])cc2[N+](=O)[O-])cc1	/	.	/	/	/	/
COc1ccc(NC(=O)C(=Cc2ccc(OS(=O)(=O)c3ccc(C)cc3)cc2)NC(=O)c2ccccc2)cc1	/	.	/	/	/	/
COc1ccc2nc3cccc(OC)c3nc2c1	.	.	45.5	.	.	24.2
CCOC(=O)c1c(C)oc2c1c1c(c3ccccc32)OCN(CCCC(=O)O)C1	.	.	89.7	.	.	19.9
COc1ccccc1-c1cc(C(F)(F)F)nc(S(=O)(=O)CCCC(=O)Nc2cc(C)on2)n1	.	/	.	.	.	/
O=C(O)CC1OCC=C2CN3CCC45C6=CC(=O)C(=O)C([N+](=O)[O-])=C6NC4C1C2CC35 (stereo unspecified)	?	.	85	.	/	7.1
O=c1oc2cc(Oc3c([N+](=O)[O-])cc(C(F)(F)F)cc3[N+](=O)[O-])ccc2c2c1CCCC2	.	.	41.5	.	.	0.962
CC1=NN(c2nc(-c3ccc(Cl)cc3)cs2)C(=O)C1	.	.	.	.	.	/
CC(C)S(=O)(=O)C1=NSC2=NC(=O)/C(=C\c3ccc(OC(=O)c4ccco4)cc3)C(=N)N21	.	.	34	.	.	.
Cc1nnc(NC(=O)c2nc(S(=O)(=O)Cc3ccccc3)ncc2Cl)s1	.	/	56.4	.	.	16.2
COCCNC(=O)CN(CCc1ccccc1)S(=O)(=O)c1ccc(OC)cc1	.	.	.	.	.	/
O=C(CNC(=O)c1ccc(Cl)cc1)Nc1ccc(Br)cc1C(=O)c1ccccc1	.	.	.	.	.	/
CCc1nnc(NS(=O)(=O)c2ccc(NC(=S)NC(=O)/C=C/c3ccc(C(C)C)cc3)cc2)s1	.	.	36.0	.	/	13.2
CCCNC(=O)c1ccc2c(=O)c(O)c(-c3ccsc3)[nH]c2c1	.	/	.	?	/	/
COC(=O)c1ccc(NC(=S)N(Cc2cccnc2)Cc2ccco2)cc1	.	.	.	.	.	/
